Drawing on PubChem BioAssay (NCI), this text covers growth inhibition for 14 compounds.

The nature of the assay: NCI Yeast Anticancer Drug Screen. Data for the cln2 rad14 strain (AID 165).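 Also: 0% = growth equal to vehicle treated cultures.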 The note with it: S. cerevisiae cln2 rad14 strain, active compounds read high. Here is the method: Growth inhibition of yeast strains with defined genetic alterations is measured as a screen for potential anti-cancer activity. Selected strains with alterations in DNA damage repair or cell cycle control were exposed to compounds and growth inhibition was measured relative to vehicle treated controls. The strain used in this assay is cln2 rad14

Where [1] appears, read: at 5.0 µM (retest, dose inferred, filed as 0.5).
The mark [2] stands for this setting: at 50.0 µM (retest, dose inferred, filed as 5.0).

The structures appear in SMILES notation. Compounds without any hit were thinned out: in the full panel of roughly 79,000, 15% have a hit. Unmarked numbers belong to inactive results. Calls of active or inactive are those of the source. Rule as the data show it: active = growth inhibition above about 70%; inactive = the rest.

For the compound `CCc1c(C)[nH]c2c([N+](=O)[O-])cccc12`, the growth inhibition reads like this: under setting [1], -6%; under setting [2], -2%; (at 50.0 µM) 94.5% (active).
For the compound `CC(=O)Oc1ccc(C(C)(C)CC(C)(C)C)cc1`, the growth inhibition by setting is: under setting [1], -3%; under setting [2], 42%; (at 50.0 µM) 86.3% (active).
The matching figures for `NC(=S)c1cccc(OCCCOc2ccccc2)c1`: -8%, 1% and 98.2% (active).
The matching figures for `O=C(NC1CCN(Cc2ccccc2)CC1)c1cccc(I)c1`: 84% (active), 88% (active) and 82.2% (active).
In the case of `CCN(CC)Cc1cc(Nc2c3ccccc3nc3c2[nH]c2ccccc23)ccc1O`, the growth inhibition was 44% under setting [1], 44% under setting [2] and -3% (at 50.0 µM).
Regarding `O=C(Nc1ccc(Cl)cc1Cl)OC(Cn1cncn1)c1ccc(Cl)cc1Cl` (configuration not stated), the growth inhibition is, setting by setting: under setting [1], 66%; under setting [2], 66%; (at 50.0 µM) 88.7% (active).
As to `CCOC(=O)C(=C=C=C(c1ccccc1)c1ccccc1)C(=O)OCC`, the growth inhibition by setting is: under setting [1], 0%; under setting [2], 1%; (at 50.0 µM) 50.1%.
The matching figures for `N#Cc1c(-c2ccc(Cl)cc2)c2c(n(C3OC(CO)C(O)C(O)C3O)c1=S)CCCC2` (configuration not stated): 3%, 86% (active) and 31.2%.
The matching figures for `CC(=O)N1C(c2[nH]c3ccccc3c2-c2ccccc2)CCN1c1ccccc1` (configuration not stated): 7%, 73% (active) and 69.9%.
The matching figures for `OCCSC(=S)Nc1ccc(Cl)c(Cl)c1`: 0%, 99% (active) and 99.5% (active).
Consider `CCCCCOCC(=O)OC`, for which the growth inhibition under setting [1] is 2%, the growth inhibition under setting [2] was 0% and the growth inhibition (at 50.0 µM) is 44.2%.
Take `CN(Cc1cc(Cl)cc(Cl)c1O)Cc1c(O)ccc2ccccc12`: the growth inhibition by setting is: under setting [1], -34%; under setting [2], 99% (active); (at 50.0 µM) 98.1% (active).
The matching figures for `CCC1(O)c2ccccc2C(O)(CC)c2ccccc21` (configuration not stated): 3%, 21% and 96.5% (active).
For the compound `CCC(C)(C)c1ccc(OC(=O)C(C)OC(C)=O)cc1` (configuration not stated), the growth inhibition runs as follows: under setting [1], 1%; under setting [2], 21%; (at 50.0 µM) 49.9%.
